# Measured values as given in the supplement of paper PMC10121225.
# Test system: hN + hpA co-culture (H1 iNGN2 human neurons + human primary astrocytes)
# Test: presynaptic density (SYNAPSIN1 puncta per MAP2 neurite area), Z-score vs DMSO controls; higher = more presynaptic puncta (synapse-promoting)
# Details: 3 µM; 72 h
# 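Further: immunostained co-cultures imaged by high-content microscopy, Z-score per plate against mean and SD of 0.1% DMSO wells, compounds added on differentiation day 18, analysed day 21.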
row,Compound,presynaptic density (Z-score)
1,CCC(COC(=O)c1cc(OC)c(OC)c(OC)c1)(c1ccccc1)N(C)C (stereo unspecified),0.31
2,"O=[N+]([O-])C=Cc1ccc2c(c1)OCO2 [MNS (3,4-Methylenedioxy-Œ≤-nitrostyrene]",-0.543
3,Cc1cc(SCc2sc(-c3ccc(C(F)(F)F)c(F)c3)nc2C)ccc1OCC(=O)O,0.227
4,CN1CCCCC1Cn1cc(C(=O)c2cc([N+](=O)[O-])ccc2I)c2ccccc21 (stereo unspecified),-0.667
5,Cc1cc2c(C(C)C)c(O)c(O)c(C=O)c2c(O)c1-c1c(C)cc2c(C(C)C)c(O)c(O)c(C=O)c2c1O,-4.31
6,CC(=O)O[C@H]1C[C@@H]2CC[C@@H]3[C@H](CC[C@@]4(C)[C@H]3C[C@H]([N+]3(C)CCCCC3)[C@@H]4OC(C)=O)[C@@]2(C)C[C@@H]1[N+]1(C)CCCCC1 [Pancuronium dibromide],-0.361
7,C=C1C[C@@H]2[C@H](CC[C@]3(C)C(=O)CC[C@@H]23)[C@@]2(C)C=CC(=O)C=C12 [Exemestane],0.646
8,O=C(O[C@H]1C[C@H]2CC[C@@H](C1)[N+]21CCCC1)C(O)(c1ccccc1)c1ccccc1 [Trospium chloride],-0.748
9,COc1ccc(C(=O)N2CCCC2=O)cc1 [Aniracetam],0.286
10,CCCN1CCO[C@@H]2c3cc(O)ccc3OC[C@H]21,0.0588
11,C[C@@H]1O[C@@H](O[C@H]2C[C@@H](O)[C@]3(CO)[C@H]4[C@H](O)C[C@]5(C)[C@@H](C6=CC(=O)OC6)CC[C@]5(O)[C@@H]4CC[C@]3(O)C2)[C@H](O)[C@H](O)[C@H]1O [Ouabain],-1.54
